Measurements reported in publication PMC7862700, “An all-to-all approach to the identification of sequence-specific readers for epigenetic DNA modifications on cytosine”.

Tests used:
Experiment in all cases: DAPPL (digital affinity profiling via proximity ligation, sequencing); 10 mM Tris-HCl pH 7.5, 50 mM NaCl, 1 mM DTT, 4% glycerol, room temperature, 30 min; GST-TFs on glutathione beads, 16-mer random dsDNA library, 0.1% formaldehyde crosslink after washing; high values mean tight binding
Conditions in all cases: protein: recombinant; tags: N-terminal GST; dsDNA, one strand shown
[1] = target: T1, FEV (Homo sapiens, UniProt Q99581 1-238)
T1 sequence: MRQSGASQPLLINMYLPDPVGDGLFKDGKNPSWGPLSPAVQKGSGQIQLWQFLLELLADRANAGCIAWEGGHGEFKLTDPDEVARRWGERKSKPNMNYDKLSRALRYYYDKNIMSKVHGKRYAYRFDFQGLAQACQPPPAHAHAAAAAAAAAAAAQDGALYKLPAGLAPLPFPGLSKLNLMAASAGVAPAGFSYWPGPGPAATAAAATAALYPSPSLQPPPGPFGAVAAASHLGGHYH
Summary of the method: (§1)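 A tag-only sample was pooled with DNA-barcoded human transcription factors that had been expressed in yeast as GST fusions and captured on glutathione beads. The pools were incubated for 30 min at room temperature with 200 nmole of a random double-stranded 16-mer DNA library in Tris/NaCl/DTT/glycerol buffer, then washed, crosslinked with 0.1% formaldehyde, proximity-ligated (BsaI/T4 ligase, 1 h, 37 °C), PCR-amplified and sequenced on an Illumina NextSeq500. Binding signal is each hexamer's read frequency for a factor divided by its frequency for the tag-only sample.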

[2] = target: ETV5 (Homo sapiens, UniProt P41161 1-510)
Summary of the method: as §1

[3] = target: T2, SPIC (Homo sapiens, UniProt Q8N5J4 1-248)
T2 sequence: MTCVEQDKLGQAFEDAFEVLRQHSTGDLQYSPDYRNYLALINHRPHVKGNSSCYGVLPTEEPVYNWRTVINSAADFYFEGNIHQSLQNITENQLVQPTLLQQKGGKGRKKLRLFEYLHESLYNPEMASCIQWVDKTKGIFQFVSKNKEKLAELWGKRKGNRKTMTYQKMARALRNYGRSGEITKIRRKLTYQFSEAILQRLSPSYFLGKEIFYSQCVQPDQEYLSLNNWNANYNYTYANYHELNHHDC
Summary of the method: as §1

[4] = target: ELF4 (Homo sapiens, UniProt Q99607 1-663)
Summary of the method: as §1

[5] = target: T3, ELK4 (Homo sapiens, UniProt P28324-2 1-405)
T3 sequence: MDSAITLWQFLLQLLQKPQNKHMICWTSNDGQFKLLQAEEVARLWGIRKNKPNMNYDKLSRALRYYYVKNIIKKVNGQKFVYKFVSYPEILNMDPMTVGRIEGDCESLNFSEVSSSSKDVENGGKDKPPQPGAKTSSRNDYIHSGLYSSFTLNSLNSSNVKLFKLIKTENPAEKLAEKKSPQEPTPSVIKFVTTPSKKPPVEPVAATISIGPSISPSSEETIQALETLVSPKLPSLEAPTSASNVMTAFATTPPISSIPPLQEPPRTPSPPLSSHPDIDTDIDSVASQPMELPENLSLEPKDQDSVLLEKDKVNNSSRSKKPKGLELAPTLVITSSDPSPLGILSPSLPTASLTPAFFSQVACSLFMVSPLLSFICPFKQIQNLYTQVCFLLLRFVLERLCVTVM
Summary of the method: as §1

[6] = target: T4, ETV2 (Homo sapiens, UniProt O00321 1-342)
T4 sequence: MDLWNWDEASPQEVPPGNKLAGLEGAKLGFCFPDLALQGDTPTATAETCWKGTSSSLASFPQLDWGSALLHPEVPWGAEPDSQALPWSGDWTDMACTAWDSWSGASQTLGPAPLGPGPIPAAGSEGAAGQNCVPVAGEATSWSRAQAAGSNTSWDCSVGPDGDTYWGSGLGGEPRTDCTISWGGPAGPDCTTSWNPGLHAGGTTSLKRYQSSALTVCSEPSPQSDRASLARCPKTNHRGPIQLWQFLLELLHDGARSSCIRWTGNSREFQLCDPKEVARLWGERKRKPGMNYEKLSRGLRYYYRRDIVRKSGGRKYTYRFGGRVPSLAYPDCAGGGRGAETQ
Summary of the method: as §1

[7] = target: T5, ELF3 (Homo sapiens, UniProt P78545 1-371)
T5 sequence: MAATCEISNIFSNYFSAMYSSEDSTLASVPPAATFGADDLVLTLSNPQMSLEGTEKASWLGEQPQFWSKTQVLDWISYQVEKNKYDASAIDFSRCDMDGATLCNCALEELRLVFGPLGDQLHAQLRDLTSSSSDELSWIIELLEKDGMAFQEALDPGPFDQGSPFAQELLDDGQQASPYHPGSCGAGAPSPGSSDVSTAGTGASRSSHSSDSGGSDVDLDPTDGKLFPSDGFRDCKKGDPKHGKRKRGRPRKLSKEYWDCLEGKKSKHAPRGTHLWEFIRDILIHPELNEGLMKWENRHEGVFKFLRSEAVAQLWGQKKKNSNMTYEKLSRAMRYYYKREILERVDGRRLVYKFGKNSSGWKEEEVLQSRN
Summary of the method: as §1

[8] = target: CRX (Homo sapiens, UniProt O43186 1-299)
Summary of the method: as §1

[9] = target: ETV1 (Homo sapiens, UniProt P50549 1-477)
Summary of the method: as §1

[10] = target: T6, ERF (Homo sapiens, UniProt P50548 1-548)
T6 sequence: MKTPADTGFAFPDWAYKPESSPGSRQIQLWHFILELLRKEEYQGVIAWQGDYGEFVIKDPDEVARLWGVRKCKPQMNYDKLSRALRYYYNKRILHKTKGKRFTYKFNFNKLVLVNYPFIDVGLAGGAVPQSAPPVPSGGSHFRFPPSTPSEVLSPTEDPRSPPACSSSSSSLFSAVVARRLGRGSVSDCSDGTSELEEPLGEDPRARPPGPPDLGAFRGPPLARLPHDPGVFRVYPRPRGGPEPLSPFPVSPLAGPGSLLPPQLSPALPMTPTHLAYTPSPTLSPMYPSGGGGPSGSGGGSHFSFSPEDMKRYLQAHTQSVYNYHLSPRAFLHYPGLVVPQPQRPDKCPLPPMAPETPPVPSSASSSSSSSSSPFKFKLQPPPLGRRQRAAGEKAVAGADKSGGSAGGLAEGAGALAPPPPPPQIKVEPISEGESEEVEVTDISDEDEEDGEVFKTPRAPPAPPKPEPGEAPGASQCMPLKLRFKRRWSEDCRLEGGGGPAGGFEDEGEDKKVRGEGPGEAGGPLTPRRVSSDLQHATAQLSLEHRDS
Summary of the method: as §1

[11] = target: T7, ETV3L (Homo sapiens, UniProt Q6ZN32 1-361)
T7 sequence: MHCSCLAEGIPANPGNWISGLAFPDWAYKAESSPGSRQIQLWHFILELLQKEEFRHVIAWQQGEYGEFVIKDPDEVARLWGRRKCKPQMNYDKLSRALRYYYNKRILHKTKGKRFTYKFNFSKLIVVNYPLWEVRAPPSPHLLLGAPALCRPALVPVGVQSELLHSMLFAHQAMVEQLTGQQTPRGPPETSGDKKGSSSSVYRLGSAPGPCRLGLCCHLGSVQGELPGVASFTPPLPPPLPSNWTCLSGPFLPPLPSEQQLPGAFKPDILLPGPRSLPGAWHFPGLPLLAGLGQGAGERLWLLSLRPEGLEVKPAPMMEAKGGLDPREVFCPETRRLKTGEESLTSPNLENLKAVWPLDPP
Summary of the method: as §1

[12] = target: T8, ETS2 (Homo sapiens, UniProt P15036 1-469)
T8 sequence: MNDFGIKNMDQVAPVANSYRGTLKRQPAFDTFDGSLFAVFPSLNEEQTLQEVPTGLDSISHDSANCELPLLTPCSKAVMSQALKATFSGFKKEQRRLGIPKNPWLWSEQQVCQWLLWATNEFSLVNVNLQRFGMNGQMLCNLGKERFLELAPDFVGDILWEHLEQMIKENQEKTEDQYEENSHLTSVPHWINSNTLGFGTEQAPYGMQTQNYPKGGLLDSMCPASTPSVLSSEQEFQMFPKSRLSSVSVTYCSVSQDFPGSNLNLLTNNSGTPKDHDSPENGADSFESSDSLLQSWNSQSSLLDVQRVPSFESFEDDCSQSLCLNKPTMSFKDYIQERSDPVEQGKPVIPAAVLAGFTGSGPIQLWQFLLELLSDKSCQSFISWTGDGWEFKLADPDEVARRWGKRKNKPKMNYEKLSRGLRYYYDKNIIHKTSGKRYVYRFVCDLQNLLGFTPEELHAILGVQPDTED
Summary of the method: as §1

[13] = target: T9, SPDEF (Homo sapiens, UniProt O95238 1-335)
T9 sequence: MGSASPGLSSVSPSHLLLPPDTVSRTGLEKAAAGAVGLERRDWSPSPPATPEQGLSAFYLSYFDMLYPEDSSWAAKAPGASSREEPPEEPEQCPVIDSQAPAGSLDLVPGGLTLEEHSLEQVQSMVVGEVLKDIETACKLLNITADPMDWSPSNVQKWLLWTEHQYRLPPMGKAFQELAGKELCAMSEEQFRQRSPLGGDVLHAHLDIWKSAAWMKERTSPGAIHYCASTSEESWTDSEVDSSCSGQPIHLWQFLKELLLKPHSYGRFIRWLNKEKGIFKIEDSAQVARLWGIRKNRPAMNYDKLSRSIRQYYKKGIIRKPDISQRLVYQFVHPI
Summary of the method: as §1

[14] = target: T10, ETV7 (Homo sapiens, UniProt Q9Y603 1-341)
T10 sequence: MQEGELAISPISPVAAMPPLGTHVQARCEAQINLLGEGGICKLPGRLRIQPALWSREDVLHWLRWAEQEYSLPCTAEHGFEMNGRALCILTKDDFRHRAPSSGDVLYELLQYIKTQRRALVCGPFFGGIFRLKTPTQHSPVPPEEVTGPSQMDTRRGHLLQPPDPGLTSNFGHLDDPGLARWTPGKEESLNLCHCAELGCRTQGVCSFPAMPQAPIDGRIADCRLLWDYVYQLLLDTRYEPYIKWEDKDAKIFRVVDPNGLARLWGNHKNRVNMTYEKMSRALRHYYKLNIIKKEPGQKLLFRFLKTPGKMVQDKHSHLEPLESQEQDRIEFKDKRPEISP
Summary of the method: as §1

[15] = target: T11, ELF5 (Homo sapiens, UniProt Q9UKW6-2 1-255)
T11 sequence: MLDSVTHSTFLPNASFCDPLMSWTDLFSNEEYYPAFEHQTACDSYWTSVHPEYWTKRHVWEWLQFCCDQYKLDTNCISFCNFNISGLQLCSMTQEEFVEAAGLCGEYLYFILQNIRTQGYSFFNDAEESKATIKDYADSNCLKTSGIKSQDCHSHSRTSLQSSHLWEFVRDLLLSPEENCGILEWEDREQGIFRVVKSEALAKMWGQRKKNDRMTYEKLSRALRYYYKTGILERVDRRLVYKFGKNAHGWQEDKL
Summary of the method: as §1

[16] = target: T12, ETV3 (Homo sapiens, UniProt P41162-2 1-143)
T12 sequence: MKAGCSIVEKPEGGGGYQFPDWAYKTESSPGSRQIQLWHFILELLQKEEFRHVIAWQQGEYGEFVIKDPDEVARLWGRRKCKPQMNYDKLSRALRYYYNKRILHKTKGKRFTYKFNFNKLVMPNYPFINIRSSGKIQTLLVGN
Summary of the method: as §1

[17] = target: ETV6 (Homo sapiens, UniProt P41212 1-452)
Summary of the method: as §1

Chain of ETV5 (P41161 whole entry): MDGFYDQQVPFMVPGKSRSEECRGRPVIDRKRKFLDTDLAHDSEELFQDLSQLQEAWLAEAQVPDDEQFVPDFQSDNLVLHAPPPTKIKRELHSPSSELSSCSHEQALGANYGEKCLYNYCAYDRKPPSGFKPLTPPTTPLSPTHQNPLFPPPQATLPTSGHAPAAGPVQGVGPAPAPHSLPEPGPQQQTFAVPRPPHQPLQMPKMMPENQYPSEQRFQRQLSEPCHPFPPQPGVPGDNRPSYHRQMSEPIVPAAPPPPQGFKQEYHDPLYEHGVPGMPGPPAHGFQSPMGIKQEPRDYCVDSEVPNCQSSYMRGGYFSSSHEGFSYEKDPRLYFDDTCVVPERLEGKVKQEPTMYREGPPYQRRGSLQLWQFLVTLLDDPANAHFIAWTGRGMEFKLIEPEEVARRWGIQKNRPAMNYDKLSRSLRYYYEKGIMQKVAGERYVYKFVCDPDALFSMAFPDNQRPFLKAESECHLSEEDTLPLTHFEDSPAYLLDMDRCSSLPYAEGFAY
Chain of ETV1 (P50549 whole entry): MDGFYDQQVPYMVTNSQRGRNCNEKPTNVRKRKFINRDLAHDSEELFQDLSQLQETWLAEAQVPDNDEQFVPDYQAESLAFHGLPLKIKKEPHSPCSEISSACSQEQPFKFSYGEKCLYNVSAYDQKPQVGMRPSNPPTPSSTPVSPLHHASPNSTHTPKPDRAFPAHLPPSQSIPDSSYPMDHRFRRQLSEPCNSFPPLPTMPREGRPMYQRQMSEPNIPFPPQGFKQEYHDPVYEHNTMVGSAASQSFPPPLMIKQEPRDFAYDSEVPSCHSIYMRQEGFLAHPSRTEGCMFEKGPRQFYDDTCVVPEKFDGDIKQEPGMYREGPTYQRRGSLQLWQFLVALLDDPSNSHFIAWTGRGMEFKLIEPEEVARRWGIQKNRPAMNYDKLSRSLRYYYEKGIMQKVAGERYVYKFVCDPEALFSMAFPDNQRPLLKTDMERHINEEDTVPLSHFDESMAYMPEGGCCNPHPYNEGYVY
Chain of CRX (O43186 whole entry): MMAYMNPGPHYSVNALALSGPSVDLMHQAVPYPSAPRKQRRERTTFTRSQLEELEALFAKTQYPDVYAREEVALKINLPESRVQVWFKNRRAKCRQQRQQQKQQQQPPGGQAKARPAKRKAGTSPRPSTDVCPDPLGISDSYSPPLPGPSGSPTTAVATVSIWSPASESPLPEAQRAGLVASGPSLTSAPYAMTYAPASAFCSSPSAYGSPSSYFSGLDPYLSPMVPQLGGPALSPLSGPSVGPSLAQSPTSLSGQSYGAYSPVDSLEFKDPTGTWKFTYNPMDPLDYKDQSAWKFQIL
Chain of ETV6 (P41212 whole entry): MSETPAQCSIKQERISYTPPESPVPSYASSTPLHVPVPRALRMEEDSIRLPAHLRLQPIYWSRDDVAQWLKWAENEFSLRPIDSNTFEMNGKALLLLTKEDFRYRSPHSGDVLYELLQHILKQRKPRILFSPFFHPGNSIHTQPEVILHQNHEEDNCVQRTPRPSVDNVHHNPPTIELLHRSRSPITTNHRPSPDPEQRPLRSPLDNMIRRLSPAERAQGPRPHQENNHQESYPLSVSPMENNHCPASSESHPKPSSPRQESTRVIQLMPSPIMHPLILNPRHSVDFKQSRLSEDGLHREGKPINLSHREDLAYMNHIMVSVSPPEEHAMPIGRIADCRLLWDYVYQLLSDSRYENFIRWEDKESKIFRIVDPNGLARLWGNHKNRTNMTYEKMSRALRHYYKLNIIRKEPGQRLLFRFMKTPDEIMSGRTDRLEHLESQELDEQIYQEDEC
Chain of ELF4 (Q99607 whole entry): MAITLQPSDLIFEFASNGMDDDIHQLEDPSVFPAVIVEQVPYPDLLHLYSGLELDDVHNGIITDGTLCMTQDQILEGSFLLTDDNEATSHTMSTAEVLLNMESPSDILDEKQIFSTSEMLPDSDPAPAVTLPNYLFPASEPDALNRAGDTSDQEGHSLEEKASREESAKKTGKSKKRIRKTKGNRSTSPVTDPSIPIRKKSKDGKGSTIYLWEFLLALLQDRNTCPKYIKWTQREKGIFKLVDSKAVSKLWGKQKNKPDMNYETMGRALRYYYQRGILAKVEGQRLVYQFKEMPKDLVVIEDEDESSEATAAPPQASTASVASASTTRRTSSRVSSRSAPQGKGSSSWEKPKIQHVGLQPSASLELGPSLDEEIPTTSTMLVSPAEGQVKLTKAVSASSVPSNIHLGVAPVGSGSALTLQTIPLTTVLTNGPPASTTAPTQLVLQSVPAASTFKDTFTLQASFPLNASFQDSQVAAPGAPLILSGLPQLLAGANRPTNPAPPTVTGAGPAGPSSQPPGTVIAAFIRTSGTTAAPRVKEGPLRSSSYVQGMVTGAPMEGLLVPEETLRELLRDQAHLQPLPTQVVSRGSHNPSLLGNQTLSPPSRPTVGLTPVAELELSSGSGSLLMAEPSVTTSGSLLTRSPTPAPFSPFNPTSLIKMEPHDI

## TACCCA
[1]
  binding signal: 1.03 fold enrichment (6-mer frequency, TF over GST control)
[2]
  binding signal: 1.11 fold enrichment (6-mer frequency, TF over GST control)
[3]
  binding signal: 1.08 fold enrichment (6-mer frequency, TF over GST control)
[4]
  binding signal: 1.08 fold enrichment (6-mer frequency, TF over GST control)
[5]
  binding signal: 1.02 fold enrichment (6-mer frequency, TF over GST control)
[6]
  binding signal: 1.12 fold enrichment (6-mer frequency, TF over GST control)
[7]
  binding signal: 1.18 fold enrichment (6-mer frequency, TF over GST control)
[8]
  binding signal: 1.08 fold enrichment (6-mer frequency, TF over GST control)
[9]
  binding signal: 1.03 fold enrichment (6-mer frequency, TF over GST control)
[10]
  binding signal: 1.18 fold enrichment (6-mer frequency, TF over GST control)
[11]
  binding signal: 1.06 fold enrichment (6-mer frequency, TF over GST control)
[12]
  binding signal: 1.17 fold enrichment (6-mer frequency, TF over GST control)
[13]
  binding signal: 1.09 fold enrichment (6-mer frequency, TF over GST control)
[14]
  binding signal: 1.07 fold enrichment (6-mer frequency, TF over GST control)
[15]
  binding signal: 1.09 fold enrichment (6-mer frequency, TF over GST control)
[16]
  binding signal: 1.06 fold enrichment (6-mer frequency, TF over GST control)
[17]
  binding signal: 1 fold enrichment (6-mer frequency, TF over GST control)
